According to PubChem BioAssay (NCI):
Where “and” joins values, the source holds several entries; their conditions need not be identical. Equal entries are not always repeated. About 83,000 compounds went through this panel and 20% of them were active in at least one assay; those are over-represented in the sample as a whole.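 Method: cells in 96-well plates; compound added at one concentration; 48 h incubation; percent growth measured; values under 10 scored active.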 Calls of active or inactive are those of the source.

Legend:
Experiment in all cases: NCI-60 one-dose screen, 48 h (100 = growth as untreated, 0 = no growth, -100 = all killed)
Settings in all cases: 10 µM unless noted
[1] = system: SR leukemia
[2] = system: RPMI-8226 leukemia
[3] = system: OVCAR-8 ovarian
[4] = system: OVCAR-5 ovarian
[5] = system: OVCAR-4 ovarian
[6] = system: SK-OV-3 ovarian
[7] = system: IGROV1 ovarian
[8] = system: OVCAR-3 ovarian
[9] = system: HS 578T breast
[10] = system: NCI/ADR-RES ovarian
[11] = system: T-47D breast
[12] = system: BT-549 breast
[13] = system: MDA-MB-435 melanoma
[14] = system: SW-620 colon
[15] = system: MCF7 breast
[16] = system: HCT-116 colon
[17] = system: HCC-2998 colon
[18] = system: KM12 colon
[19] = system: MDA-MB-468 breast

Measured: growth

COc1nc(N)ncc1-c1ccc2ncnc(N3CCc4cc(F)c(Cl)cc43)c2c1
active: [1] -11.2% | [3] -24.1% | [4] -2.67% | [5] -84.5% | [6] -36.6% | [7] -45.3% | [8] -24.7% | [9] 7.35% | [11] -46.3% | [16] -8.98% | [19] -24.9%
inactive: [2] 14% | [10] 18.9% | [12] 19.9% | [13] 68.2% | [14] 34.3% | [15] 29.8% | [17] 12.2% | [18] 70%

COc1ccc(S(=O)(=O)Nc2ccc(-c3ccc4c(c3)NC(=O)/C4=C\c3ccc[nH]3)cc2)cc1OC
active: [1] 8.03% | [3] 1.66% | [5] 8.08% | [11] -21% | [15] -39% | [19] -56.2%
inactive: [2] 39.4% | [4] 18.5% | [6] 27.1% | [7] 29.3% | [8] 57.2% | [9] 23.4% | [10] 22.1% | [12] 13.3% | [13] 22% | [14] 16.1% | [16] 19% | [17] 24.2% | [18] 33.6%

Cc1ccc(C(=O)Nc2cc(-c3ccncc3)cc(C(F)(F)F)c2)cc1C#Cc1cnc2cccnn12
active: [1] -11.9%
inactive: [2] 20% | [3] 50.4% | [4] 53.5% | [5] 63.5% | [6] 127% | [7] 54.4% | [8] 95.6% | [9] 23% | [10] 50.2% | [11] 81.6% | [12] 86.8% | [13] 33.9% | [14] 30.7% | [15] 45.9% | [16] 23.4% | [17] 63.5% | [18] 36.2% | [19] 92.7%

CC1(C)CC(=O)C2=C(C1)OC(N)=C(c1nc3ccccc3[nH]1)C2c1ccc(Cl)cc1 (stereo not given)
6.8% (active) and 119% (inactive): [9]
inactive: [1] 41.4% and 97.8% | [2] 45.8% and 109% | [3] 69.2% and 108% | [4] 101% and 118% | [5] 57.6% and 109% | [6] 111% and 108% | [7] 62.3% and 108% | [8] 47.8% and 78.4% | [10] 78% and 109% | [11] 72.3% and 117% | [12] 57.5% and 123% | [13] 60.5% and 109% | [14] 81% and 104% | [15] 56.4% and 93.7% | [16] 63.4% and 103% | [17] 76.9% and 111% | [18] 36.7% and 100% | [19] 47.3% and 103%

COc1sc(/C=N/NC(=O)c2[nH]c3ccc(Br)cc3c2-c2ccccc2)cc1Cl
inactive: [1] 11.1% | [2] 12.7% | [5] 29.9% | [6] 12.1% | [11] 54.3%
active: [3] -30.4% | [4] -29.3% | [7] -41.1% | [8] 4.74% | [9] 7.66% | [10] -48.7% | [12] -35.2% | [13] -10.1% | [14] -33.8% | [15] -26.6% | [16] -43.5% | [17] -30.8% | [18] -16.1% | [19] -6.37%

CCCSc1nnc(-c2sc3nc4ccccc4n3c2C)o1
inactive: [1] 107% | [2] 97.7% | [3] 107% | [4] 111% | [5] 104% | [6] 121% | [7] 107% | [8] 117% | [9] 109% | [10] 98.7% | [11] 102% | [12] 157% | [13] 105% | [14] 108% | [15] 90.3% | [16] 106% | [17] 112% | [18] 101% | [19] 88.9%

CCCCCCCCCc1ccc(C(=O)Nc2cc(C)ccc2C(=O)OC)cc1
inactive: [1] 90.1% | [2] 81.6% | [3] 110% | [4] 111% | [5] 94.5% | [6] 107% | [7] 118% | [8] 124% | [9] 106% | [10] 109% | [11] 99.1% | [12] 129% | [13] 105% | [14] 99.7% | [15] 91.2% | [16] 96.7% | [17] 122% | [18] 105% | [19] 118%

O=C(Nc1ccc(-c2ccc3c(c2)NC(=O)/C3=C\c2ccc[nH]2)cc1)Nc1ccc(Cl)c(Cl)c1
inactive: [1] 16% | [2] 41.1% | [3] 55.6% | [4] 67.9% | [5] 37.6% | [6] 94.7% | [7] 65.7% | [8] 12.9% | [9] 45.9% | [10] 51.4% | [11] 18.8% | [12] 40.5% | [13] 62.6% | [14] 16.7% | [16] 35.3% | [17] 83.5%
active: [15] 9.81% | [18] 8.6% | [19] -16.8%

C/C(=N/O)c1ccc(NC(=O)CSc2nnc(-c3ccc(-c4nc5ccc(Cl)cc5[nH]4)cc3)o2)cc1
inactive: [1] 12.3% | [2] 18.2% | [4] 55.3% | [5] 14.5% | [6] 39.6% | [7] 34.5% | [10] 88.9% | [11] 11.8% | [12] 14.2% | [17] 71.2% | [19] 64.9%
active: [3] -31.7% | [8] -5.29% | [9] -13.3% | [13] -32.9% | [14] -54.9% | [15] 3.95% | [16] 4.71% | [18] 2.42%

CC(C)(C)c1ccc(OCc2nc3ccccc3n2-c2cccc(N)c2)cc1
inactive: [1] 26.3% and 92.3% | [2] 48.3% and 110% | [3] 72.3% and 110% | [4] 85.7% and 111% | [5] 49.6% and 105% | [6] 103% and 107% | [7] 65.7% and 108% | [8] 53.1% and 128% | [9] 53.9% and 96.3% | [10] 50.2% and 101% | [11] 32.3% and 99.1% | [12] 73.6% and 115% | [13] 70.5% and 102% | [14] 77% and 116% | [15] 32% and 92.1% | [16] 56.8% and 104% | [17] 81.9% and 107% | [18] 54.5% and 105% | [19] 69% and 96.4%

N/C(=N\c1nc2ccccc2s1)NC(=O)Nc1ccccc1F
inactive: [1] 20.8% | [2] 15.8% | [3] 10.6% | [4] 31.4% | [5] 49.6% | [7] 37.5% | [11] 31.1% | [12] 30.2% | [14] 43% | [15] 20.1% | [16] 10.2% | [17] 45.9% | [18] 22.6%
active: [6] -1.47% | [8] 7.03% | [9] 7.56% | [10] -14.8% | [13] -18.1% | [19] -12.3%

COC(=O)c1cc(C(C)=O)n2c3ccccc3c3ccccc3c12
inactive: [1] 64.7% | [2] 87.7% | [3] 50.5% | [4] 92.6% | [5] 44.3% | [6] 99.3% | [7] 41.5% | [8] 73.4% | [9] 29.8% | [10] 44.6% | [11] 54.6% | [12] 38.5% | [13] 93% | [14] 89.3% | [15] 59.6% | [16] 50.3% | [17] 91.4% | [18] 86% | [19] 65.8%

COc1ccc(N=Nc2c(N)nn3c(N)c(C#N)c(-c4ccc(F)cc4)nc23)cc1
inactive: [1] 78.4% | [2] 50.3% | [3] 29.6% | [4] 95.9% | [5] 50.9% | [6] 43.1% | [7] 76.9% | [8] 103% | [9] 20.6% | [10] 25.1% | [11] 55.7% | [12] 49.3% | [13] 86.2% | [14] 88.6% | [15] 57.1% | [16] 46.4% | [17] 66.7% | [18] 56.7% | [19] 46.7%

COc1ccc(-c2cc(C(=O)N=Nc3c(O)[nH]c4ccc(Cl)cc34)c3ccccc3n2)cc1
active: [7] -18.8% | [14] 7.42%
inactive: [1] 53.1% | [2] 102% | [3] 22.1% | [4] 42.5% | [5] 23.7% | [6] 78.1% | [8] 44.2% | [9] 77.6% | [10] 28.7% | [11] 102% | [12] 107% | [13] 44.4% | [15] 19.2% | [16] 65.6% | [17] 19.3% | [18] 28% | [19] 74.9%

CCCCN1C(=O)/C(=C\C(=O)c2cc3ccccc3oc2=O)c2ccccc21
inactive: [2] 23.7% | [3] 67.3% | [4] 96.7% | [5] 83.9% | [6] 110% | [7] 70.2% | [8] 34.3% | [9] 75.6% | [10] 67.5% | [11] 23.6% | [12] 48% | [13] 84.2% | [15] 41% | [16] 51.3% | [17] 93.9% | [18] 85% | [19] 18.1%
active: [1] -2.51% | [14] -47.6%
